SMILES strings stand for the structures. Calls of active or inactive are those of the source. Rule for the calls: active = hit-call score of the fitted dose curve at least 0.9, where 1 is the maximum; inactive = score below 0.9.

The assay can be described thus: ATG_M_32_CIS: Attagene CIS-FACTORIAL HepG2 Assay for M32 Transcription Factor (Internal Marker) (AID 2282949).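 Note: background control marker of the multiplexed CIS panel rather than a real target.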 The note with it: HepG2 Attagene cis-factorial M32 reporter, mRNA; actives raise or lower the signal. On the procedure:
ATG_CIS is a cell-based, multiplexed-readout assay that uses HepG2, a human liver cell line, with measurements taken at 24 hours after chemical dosing in a 24-well plate.ATG_M_32_CIS is one of 52 assay component(s) measured or calculated from the ATG_CIS assay. It is designed to make measurements of mRNA induction, a form of inducible reporter, as detected with fluorescence intensity signals by Reverse transcription polymerase chain reaction (RT-PCR) and Capillary electrophoresis technology.Data from the assay component ATG_M_32_CIS was analyzed into 1 assay endpoint. This assay endpoint, ATG_M_32_CIS, was analyzed with bidirectional fitting relative to DMSO as the negative control and baseline of activity. Using a type of inducible reporter, measures of mRNA for gain or loss-of-signal activity can be used to understand the background control at the transcription factor-level as they relate to the gene . Furthermore, this assay endpoint can be referred to as a secondary readout, because this assay has produced multiple assay endpoints where this one serves a background control function. To generalize the intended target to other relatable targets, this assay endpoint is annotated to the background measurement intended target family, where the subfamily is internal marker.
Human liver HepG2 cells are transiently transfected with multiple reporter transcription units (MRTUs) in 6-well plates using FuGene 6 reagent (Roche; 3 ml FuGene/1 mg DNA). The MRTU constructs are regulated by a cis-regulating element (promoter). […] A major difference between the CIS and TRANS system is that in CIS activities of endogenous TFs are measured, whereas the TRANS assay evaluates changes in activities of exogenous, chimeric NR-Gal4 proteins. […] At the end of 24 hour incubation, total RNA was isolated using TriZol reagent (Invitrogen). The isolated RNA is then reverse-transcribed using oligo(dT) primer and Mo-MLV reverse transcriptase (Invitrogen) with DNAse I (Ambion) treatment for 30 min. The one-tenth of the produced cDNA was amplified by PCR using Taq DNA polymerase (Invitrogen) and two reporter sequence-specific primers. The PCR products were fluorescently labeled by primer extension with 6-arboxyfluorescein (6-FAM) 5'-labeled reporter sequence-specific primer (2 min at 95 C, 20 s at 68 C and 10 min at 72 C) and these products were digested with 5U of HpaI (New England Biolabs) for 2h at 37 C. The fragments were purified using Qiaquick PCR columns (Qiagen), analyzed on an ABI 3130xL genetic analyzer (Applied Biosystems) with peak positions identified by using a set of X-rhodamine (ROX)-labeled MapMarker1000 molecular weight standards (BioVentures). The raw capillary electrophoresis data was processed using Attagraph software (Attagene).
On to `CN(N=O)c1ccc([N+](=O)[O-])cc1`, for which the result was inactive.
On to `C#CCOC(=O)/C=C(C)/C=C/CC(C)CCCC(C)C` (stereo not given), for which the result was inactive.
Still for that read-out and setting: in the case of `O=[N+]([O-])c1cc([As](=O)(O)O)ccc1O` it was “inactive”; in that of `COc1ccc(N)cc1`, “inactive”.
On the same count and under the same terms, in the case of `O=[N+]([O-])c1c2ccccc2cc2ccccc12` it was “inactive”; in that of `O=S(=O)(Oc1ccc(Cl)cc1)c1ccc(Cl)cc1`, “inactive”.
On the same count and under the same terms, in the case of `CN(N=O)C(N)=O` it was “inactive”.
Consider `O=NN1CCOCC1`, for which the call was inactive.
Consider `NC(=O)c1ccc(N)nc1`, for which the molecule was classed as inactive.
For `CN(CCCC(O)c1cccnc1)N=O` (stereo not given), the molecule was called inactive.
By AC50 is commonly meant the concentration giving half of the maximal activity seen. In the case of `CCOCn1c(-c2ccc(Cl)cc2)c(C#N)c(Br)c1C(F)(F)F`, the AC50 was 148 µM (active).
Consider `c1cc[c]([Sb]([c]2ccccc2)[c]2ccccc2)cc1`, for which the molecule was classed as inactive.
Still for that read-out and setting: as for `Nc1ccc(N)cc1`, the entry is “inactive”; as for `O=C=Nc1ccc(Cl)cc1`, “inactive”.
With `O=C(NC(=O)c1c(F)cccc1F)Nc1cc(Cl)c(F)c(Cl)c1F`, the result was inactive.
On to `Nc1cccnc1`, for which the outcome was inactive.
Still for that read-out and setting: in the case of `COC(=O)Nc1cccc(OC(=O)Nc2cccc(C)c2)c1` it was “inactive”.
On the same count and under the same terms, in the case of `CC(C)(C1CCC(O)CC1)C1CCC(O)CC1` (stereo not given) it was “inactive”; in that of `CC(C)O.CC(C)O.OCCN(CCO)CCO.OCCN(CCO)CCO.[Ti]`, “inactive”; in that of `Oc1cc(Cl)c(Cl)cc1Cl`, “inactive”.
Consider `Cc1ccc(OP(=O)(Oc2ccc(C)cc2C)Oc2ccc(C)cc2C)c(C)c1`, for which the call was inactive.
On to `CCCCOP(=O)(CCCC)OCCCC`, for which the outcome was inactive.
For the molecule `Cc1cc(C)cc(C)c1`, the molecule was called inactive.
Take `CC(C)[C@@H](Nc1ccc(C(F)(F)F)cc1Cl)C(=O)OC(C#N)c1cccc(Oc2ccccc2)c1` (stereo not given in full): the outcome was inactive.
Regarding `N#Cc1ccccc1Cl`, the result was inactive.
As for `CC(c1ccccc1)(c1ccc(O)cc1)c1ccc(O)cc1`, the call was inactive.
On the same count and under the same terms, in the case of `O=C(O)COc1cc(Cl)c(Cl)cc1Cl` it was “inactive”; in that of `O=c1[nH]c(=O)n(Cl)c(=O)n1Cl`, “inactive”.
On to `O=S(=O)(c1ccc(Cl)cc1)c1cc(Cl)c(Cl)cc1Cl`, for which the molecule was called inactive.
Take `O=C(Cl)OCCOCCOC(=O)Cl`: the call was inactive.
With `OC[C@@H](O)[C@H]1O[C@@H]2O[C@H](C(Cl)(Cl)Cl)O[C@@H]2[C@H]1O`, the molecule was called inactive.
On the same count and under the same terms, in the case of `CC1CC(=O)O1` (stereo not given) it was “inactive”.
On the same count and under the same terms, in the case of `COC(=O)c1cc(Oc2ccc(Cl)cc2Cl)ccc1[N+](=O)[O-]` it was “inactive”; in that of `COc1nn(C(=O)NS(=O)(=O)c2ccccc2OC(F)(F)F)c(=O)n1C`, “inactive”; in that of `CNC(=O)CSP(=O)(OC)OC`, “inactive”.
The same measure, in the same setting: as for `CC(C)C(C)(N)C#N` (stereo not given), the entry is “inactive”; as for `CC[N+](CC)(CC)CC`, “inactive”; as for `O=C(O)COc1ccc(Cl)cc1`, “inactive”.
As for `CCOC(=O)CCN(SN(C)C(=O)Oc1cccc2c1OC(C)(C)C2)C(C)C`, the result was inactive.
In the case of `CCCSP(=S)(OCC)Oc1ccc(Cl)cc1Cl` (stereo not given), the molecule was classed as inactive.

The values above are taken from PubChem BioAssay (EPA / NIEHS).
